A number with no mark means an inactive call. Activity calls are given as the source filed them. How the calls were made is not given here.
test system: HIV-1 nucleocapsid protein NCp7 (binding to TG oligonucleotide); assay: HIV Nucleocapsid (AID 346); details: HIV-1 NC / fluorescein-TGTGTGTG probe, fluorescence polarization;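 further: potency is for inhibitors that block NC binding and lower polarization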
Method in brief: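 Inhibition of nucleocapsid binding to single-stranded 5'-TGTGTGTG probe (10 nM) was measured by fluorescence polarization after 1 hr at room temperature with 100 nM protein under high-salt, zinc-containing, reducing conditions.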
Potency means the concentration at half of the fitted maximal effect.

Row | Structure (SMILES) | Potency
1 | COc1ccc(C(=O)N2CCC3(CCN(Cc4ccccc4)CC3)CC2)cc1 | > 20 µM
2 | COc1ccc(-n2c(=O)c(-c3cccs3)nc3cnc(Nc4ccccc4)nc32)cc1 | 4.01 µM (active)
3 | COCC(=O)N1CCC2(CCCN(c3ccc(-c4ccccc4)cc3)C2)CC1 | > 20 µM
4 | CS(=O)(=O)N1CCC2(CCCN(C(=O)Nc3cccc(F)c3)C2)CC1 | > 20 µM
5 | COc1ccc(C(=O)N2CCC3(CC2)CCN(C(c2ccccc2)c2ccccc2)CC3)cc1 | > 20 µM
6 | c1cncc(CNc2ccnc(-c3ccc4c(c3)OCO4)n2)c1 | > 20 µM
7 | COc1ccccc1CNc1ncncc1-c1ccccc1OC | > 20 µM
8 | O=C(c1cnccn1)N1CCC[C@@]2(CCN(c3ccccn3)C2)C1 | > 20 µM
9 | COc1ccccc1CN1CCCC2(CCN(C(=O)c3cnccn3)CC2)C1 | > 20 µM
10 | N#Cc1cccc(NC(=O)N2CC[C@@]3(CCCNC3)C2)c1 | > 20 µM
11 | COc1ccccc1CCn1c(=O)c(-c2cn(C)c3ccccc23)nc2cncnc21 | > 4 µM
12 | c1csc(CNc2cc(-c3ccoc3)ncn2)c1 | > 20 µM
13 | c1csc(CNc2ccnc(-c3ccc4c(c3)OCO4)n2)c1 | > 20 µM
14 | Cc1nc2cnc(Oc3ccccc3)nc2n(-c2ccccc2)c1=O | > 20 µM
15 | COCCNc1cc(-c2ccccc2C(F)(F)F)ncn1 | > 20 µM
16 | COC(=O)N1CCC2(CCCN(c3ccc(-c4ccccc4)cc3)C2)CC1 | > 20 µM
17 | COc1ccc(Oc2ncc3nc(CCc4ccccc4)c(=O)n(C[C@H]4CCCO4)c3n2)cc1 | > 20 µM
18 | CN1CCN(c2ncc3ncc(=O)n(-c4ccccc4)c3n2)CC1 | > 20 µM
19 | COc1cccc(Cn2c(=O)c(C)nc3cnc(Oc4cccc(Cl)c4)nc32)c1 | > 20 µM
20 | CN(C)C(=O)c1ccc(-c2nc(N(C)C)c3ccccc3n2)cc1 | > 20 µM

Row | Structure (SMILES) | Potency
21 | CC(=O)NCCNc1nc(-c2ccc3c(c2)OCO3)nc2ccccc12 | > 20 µM
22 | Cc1cnc(CNc2ccnc(-c3ccoc3)n2)cn1 | > 20 µM
23 | O=C(c1ccco1)N1CCC[C@@]2(CCN(c3cccc(-c4ccccc4)c3)C2)C1 | > 20 µM
24 | Cc1noc(C)c1-c1nc(N2CCOCC2)c2ccccc2n1 | > 20 µM
25 | c1csc(CNc2ncncc2-c2ccc3c(c2)OCO3)c1 | > 20 µM
26 | Cc1noc(C)c1-c1cc(NCc2ccccc2)ncn1 | > 20 µM
27 | O=C(c1cnccn1)N1CCC2(CCCN(c3ccncc3)C2)CC1 | > 20 µM
28 | Cc1cccc(CNc2nc(-c3ccc(C(=O)N(C)C)cc3)nc3ccccc23)c1 | > 20 µM
29 | N#CCCn1c(=O)c(-c2ccc(Cl)cc2)nc2cnc(N3CCNCC3)nc21 | > 20 µM
30 | N#Cc1ccccc1-c1ccc2ncnc(NCc3ccccc3)c2c1 | > 20 µM
31 | Cc1ccccc1-c1nc(Nc2ccncc2)c2ccccc2n1 | > 20 µM
32 | O=C(Nc1ccccc1)N1CC[C@@]2(CCCN(C(=O)c3cc(C(F)(F)F)cc(C(F)(F)F)c3)C2)C1 | > 20 µM
33 | COc1cccc(Nc2ncc3nc(-c4cc(F)cc(F)c4)c(=O)n(C4CC4)c3n2)c1 | > 4 µM
34 | CCNc1ncc2nc(-c3ccc(F)cc3)c(=O)n(-c3ccc(OC)cc3)c2n1 | > 4 µM
35 | COc1ccc(-n2c(=O)cnc3cnc(Oc4cccc(Cl)c4)nc32)cc1 | > 20 µM
36 | O=C(c1cc(C(F)(F)F)cc(C(F)(F)F)c1)N1CCC2(CC1)CCN(c1ccncc1)CC2 | > 20 µM
37 | CN(C)Cc1ccccc1-c1cc(NCc2ccccc2)ncn1 | > 20 µM
38 | CCNc1ncc2nc(-c3ccc(OC)cc3)c(=O)n(Cc3cccs3)c2n1 | > 20 µM
39 | CN(C)C(=O)c1ccc(-c2cncnc2NCCc2cnc[nH]2)cc1 | > 20 µM

Source: PubChem BioAssay (NCATS)
